Assay results: PubChem BioAssay (NCATS)
Values joined by “and” are separate entries in the source; they are usually repeats but may differ in a detail not shown here. Equal values may be shown once. Unmarked numbers belong to inactive results. Records with an inconclusive call do not appear. Where a call stands in place of a potency, no number is given. Active and inactive are the calls of the source. Unless noted, calls follow the shape of the full dose curve.

What was measured:
[1] = biological target: Glucocorticoid receptor (Homo sapiens) (UniProt P04150); experiment: GR-EFC Redistribution (AID 451); conditions: CHO-K1 GR-EFC translocation, beta-gal luminescence, 2 h; also: potency is read from the fitted curve at half-maximal effect
Outline: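 CHO-K1 cells stably expressing nuclear-localized β-gal enzyme acceptor and GR fused C-terminally to the enzyme donor fragment; ligand-driven nuclear translocation restores β-gal by complementation. Compounds titrated up to 46 uM final, 2 h at 37 °C; luminescence read.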

[2] = biological target: Mitogen-activated protein kinase 10 (Mus musculus) (UniProt Q61831); experiment: JNK3 AlphaScreen Assay (AID 530; active = well fitted curve in either direction with a large enough effect, not every such curve was filed as active;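 also: kinase came from lysate of stimulated human HepG2 cells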; also: potency is read from the fitted curve at half-maximal effect); conditions: JNK3 lysate, c-Jun phosphorylation; series mostly up to 57.1 µM
Outline: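 JNK3 came from HepG2 lysates pre-activated with IL-1beta and TNF-alpha and phosphorylated biotinylated GST-cJun (1-79) at 10 uM ATP, pH 7.6, room temperature. Compounds were titrated. AlphaScreen signal used anti-phospho-cJun (Ser73) antibody.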

[3] = Cell Viability - N2a (AID 540; active = well fitted curve in the direction sought with a large enough effect; an effect the other way counts as inactive or inconclusive; also: nearly all actives have a fitted effect of over 45% in size); conditions: N2a mouse neuroblastoma cell viability; series mostly up to 92.2 µM
Outline: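 First, 1500 N2a cells per well incubate 5 hr at 37 °C; next, compounds are added and incubated 40 hr at 37 °C; finally CellTiter-Glo is added and luminescence read after 20 min, with AC50 derived by Hill modeling.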

[4] = Cell Viability - NIH 3T3 (AID 541; active = well fitted curve in the direction sought with a large enough effect; an effect the other way counts as inactive or inconclusive; also: nearly all actives have a fitted effect of over 25% in size); conditions: NIH 3T3 cell viability, qHTS; series mostly up to 92.2 µM
Outline: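 AC50 values reflect concentration-dependent loss of intracellular ATP in NIH 3T3 cells after 40 hr treatment in complete culture medium, quantified by luciferase-based luminescence.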

[5] = Cell Viability - HUV-EC-C (AID 542; active = well fitted curve in the direction sought with a large enough effect; an effect the other way counts as inactive or inconclusive; also: nearly all actives have a fitted effect of over 35% in size); conditions: HUV-EC-C endothelial cell viability, qHTS; series mostly up to 92.2 µM
Outline: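 Decrease in cellular ATP, quantified by luciferase luminescence, reflects toxicity in normal human vascular endothelial HUV-EC-C cells given compound for 40 hr in complete culture medium. Values are AC50s from concentration-response curves.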

[6] = Cell Viability - H-4-II-E (AID 543; active = well fitted curve in the direction sought with a large enough effect; an effect the other way counts as inactive or inconclusive; also: nearly all actives have a fitted effect of over 35% in size); conditions: H-4-II-E rat hepatoma viability; series mostly up to 92.2 µM
Outline: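 Here, cytotoxicity is measured in the rat hepatoma line H-4-II-E as loss of intracellular ATP after 40 hr compound treatment, detected by luciferase luminescence.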

[7] = Cell Viability - SH-SY5Y (AID 544; active = well fitted curve in the direction sought with a large enough effect; an effect the other way counts as inactive or inconclusive; also: nearly all actives have a fitted effect of over 55% in size); conditions: SH-SY5Y neuroblastoma cell viability; series mostly up to 92.2 µM
Outline: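 Cytotoxicity is scored as a concentration-dependent fall in intracellular ATP in human SH-SY5Y cells treated 40 hr in complete culture medium. Potency is expressed as AC50 from a Hill equation fit.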

[8] = Cell Viability - Renal Proximal Tubule (AID 545; active = well fitted curve in the direction sought with a large enough effect; an effect the other way counts as inactive or inconclusive; also: nearly all actives have a fitted effect of over 40% in size); conditions: renal proximal tubule cells viability, primary cells of rat origin; series mostly up to 91.7 µM
Outline: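 Rat renal proximal tubule primary cells, 1000/well, exposed to compounds for 40 hr at 37 °C in complete medium; cellular ATP read by CellTiter-Glo luminescence. AC50 from concentration-response fitted with standard Hill equation.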

[9] = Cell Viability - Mesenchymal (AID 546; active = well fitted curve in the direction sought with a large enough effect; an effect the other way counts as inactive or inconclusive;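 also: cells exposed to compound for 40 hours before reading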); conditions: mesenchymal cells viability, qHTS; series mostly up to 91.7 µM
Outline: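 Normal human renal glomerulus-derived kidney mesenchymal cells, 1000 per well in complete medium, were treated with compounds for 40 hr at 37 °C. Viability was read as intracellular ATP by CellTiter-Glo luminescence; AC50 values came from Hill-equation fits of qHTS concentration-response data.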

[10] = Cellular Toxicity (caspase-3) HepG2 (AID 654; active = well fitted curve in the direction sought with a large enough effect; an effect the other way counts as inactive or inconclusive;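 also: cells exposed to compound for 16 hours before reading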); conditions: HepG2 caspase-3 activation, luminescence, 0% = DMSO only, 100% = tamoxifen; series mostly up to 92.2 µM
Outline: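 qHTS, HepG2, 1500 cells/well, complete medium; cpd 16 h 37 °C; Caspase-Glo 3/7, 20 min RT; lum. Norm: DMSO vs 100 uM tamoxifen; AC50 Hill fit.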

[11] = Cellular Toxicity (caspase-3) Jurkat (AID 655; active = well fitted curve in the direction sought with a large enough effect; an effect the other way counts as inactive or inconclusive;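 also: cells exposed to compound for 16 h at 37 °C before reading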); conditions: Jurkat caspase-3 activation, luminescence, DMSO = 0%, tamoxifen = 100%; series mostly up to 92.2 µM
Outline: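 Jurkat cells (5000/well) in complete medium exposed 16 h at 37 C; caspase-3/7 activity read by Caspase-Glo luminescence after 20 min at room temperature. Normalized to DMSO and 100 uM tamoxifen; AC50 from Hill fits.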

[12] = Cellular Toxicity (caspase-3) HUV-EC-C (AID 656; active = well fitted curve in the direction sought with a large enough effect; an effect the other way counts as inactive or inconclusive); conditions: HUV-EC-C cells, caspase-3 activation (apoptosis), vehicle = 0, 100 µM tamoxifen = 100%; series mostly up to 92.2 µM
Outline: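 HUV-EC-C cells (1000/well) in complete medium, compound-treated 16 h at 37 °C; caspase-3/7 activity read by Caspase-Glo 3/7 luminescence. Normalized to DMSO (basal) and 100 uM tamoxifen (100%); AC50 from Hill-equation concentration-response fits.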

[13] = Cellular Toxicity (caspase-3) SHSY5Y (AID 657; active = well fitted curve in the direction sought with a large enough effect; an effect the other way counts as inactive or inconclusive); conditions: SH-SY5Y caspase-3 activation, DMSO zero, 10 µM staurosporine = 100%; series mostly up to 91.7 µM
Outline: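 SH-SY5Y human neuroblastoma cells, 1500/well, exposed to compound for 16 hours at 37 °C in complete medium. Caspase-3/7 activity read by Caspase-Glo luminescence after 1 hr at room temperature, normalized to DMSO and 10 uM staurosporine; AC50 from Hill fit.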

[14] = Cellular Toxicity (caspase-3) BJ (AID 658; active = well fitted curve in the direction sought with a large enough effect; an effect the other way counts as inactive or inconclusive); conditions: BJ fibroblasts, luminescence, normalized: DMSO 0%, staurosporine 100%; series mostly up to 91.7 µM
Outline: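 Luminescent aminoluciferin-substrate cleavage reports caspase 3/7 activity in normal human BJ fibroblasts after 16 hr compound exposure at 37 °C. Normalized to DMSO (basal) and 10 uM staurosporine (100%); AC50 from Hill fit of concentration-response.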

[15] = Cellular Toxicity (caspase-3) MRC-5 (AID 659; active = well fitted curve in the direction sought with a large enough effect; an effect the other way counts as inactive or inconclusive); conditions: MRC-5 cells, luminescence, normalized: DMSO 0%, 10 µM staurosporine 100%; series mostly up to 91.7 µM
Outline: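 Luminescence from caspase-cleaved aminoluciferin substrate (Caspase-Glo 3/7, 1 hr RT) reports caspase 3/7 activity in MRC-5 lung fibroblasts after 16 hr compound exposure. Normalized to DMSO basal and 10 uM staurosporine as 100%; AC50 from Hill fits.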

[16] = Cellular Toxicity (caspase-3) Mesangial (AID 660; active = well fitted curve in the direction sought with a large enough effect; an effect the other way counts as inactive or inconclusive;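 also: cells exposed to compound for 16 h before the caspase read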); conditions: mesangial cells, normalized: DMSO 0%, 100 µM tamoxifen 100%; series mostly up to 91.7 µM
Outline: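 Concentration-response qHTS: compound-induced rise in caspase 3/7 luminescence in human mesangial cells after 16 h, normalized to DMSO and 100 uM tamoxifen controls.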

[17] = Cellular Toxicity (caspase-3) SK-N-SH (AID 661; active = well fitted curve in the direction sought with a large enough effect; an effect the other way counts as inactive or inconclusive); conditions: SK-N-SH caspase-3 activation, qHTS, DMSO as zero, staurosporine as full; series mostly up to 91.7 µM
Outline: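 Caspase 3/7 activation is measured as a luminescence increase from aminoluciferin released by substrate cleavage in SK-N-SH cells after 16 hr compound treatment; values are AC50 from concentration-response curves.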

[18] = Cellular Toxicity (caspase-3) H-4-II-E (AID 663; active = well fitted curve in the direction sought with a large enough effect; an effect the other way counts as inactive or inconclusive;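 also: cells exposed to compound for 16 hr before readout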); conditions: H-4-II-E rat hepatoma, scaled: DMSO 0%, 100 µM tamoxifen 100%; series mostly up to 92.2 µM
Outline: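 Luminescence from caspase-cleaved aminoluciferin substrate, read 20 min after reagent addition, reports caspase 3/7 activation in rat H-4-II-E cells after 16 hr compound exposure. Normalized to DMSO (basal) and 100 uM tamoxifen (100%); AC50 from Hill fits.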

[19] = Cellular Toxicity (caspase-3) Hek293 (AID 664; active = well fitted curve in the direction sought with a large enough effect; an effect the other way counts as inactive or inconclusive;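 also: cells exposed to compound for 16 h at 37 °C before readout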); conditions: HEK293 caspase-3 activation, DMSO = 0%, 100 µM tamoxifen = 100%; series mostly up to 92.2 µM
Outline: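 Activation of caspase-3/7 is measured as increased luminescence from cleaved peptide-aminoluciferin substrate in HEK293 cells treated 16 hours at 37 °C. AC50 values come from Hill-equation fits of concentration-response data.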

[20] = Cellular Toxicity (caspase-3) N2a (AID 665; active = well fitted curve in the direction sought with a large enough effect; an effect the other way counts as inactive or inconclusive;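 also: compound exposure lasted 16 h at 37 °C before readout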); conditions: N2a cells, luminescence, normalized: DMSO 0%, 10 µM staurosporine 100%; series mostly up to 92.2 µM
Outline: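 Plated mouse neuroblastoma N2a cells received titrated compounds for 16 h in complete medium. Caspase activity was then detected with a peptide-aminoluciferin luminescent reagent.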

Sequence of Glucocorticoid receptor (Homo sapiens) (P04150 whole entry, looked up, the tested form may be a part): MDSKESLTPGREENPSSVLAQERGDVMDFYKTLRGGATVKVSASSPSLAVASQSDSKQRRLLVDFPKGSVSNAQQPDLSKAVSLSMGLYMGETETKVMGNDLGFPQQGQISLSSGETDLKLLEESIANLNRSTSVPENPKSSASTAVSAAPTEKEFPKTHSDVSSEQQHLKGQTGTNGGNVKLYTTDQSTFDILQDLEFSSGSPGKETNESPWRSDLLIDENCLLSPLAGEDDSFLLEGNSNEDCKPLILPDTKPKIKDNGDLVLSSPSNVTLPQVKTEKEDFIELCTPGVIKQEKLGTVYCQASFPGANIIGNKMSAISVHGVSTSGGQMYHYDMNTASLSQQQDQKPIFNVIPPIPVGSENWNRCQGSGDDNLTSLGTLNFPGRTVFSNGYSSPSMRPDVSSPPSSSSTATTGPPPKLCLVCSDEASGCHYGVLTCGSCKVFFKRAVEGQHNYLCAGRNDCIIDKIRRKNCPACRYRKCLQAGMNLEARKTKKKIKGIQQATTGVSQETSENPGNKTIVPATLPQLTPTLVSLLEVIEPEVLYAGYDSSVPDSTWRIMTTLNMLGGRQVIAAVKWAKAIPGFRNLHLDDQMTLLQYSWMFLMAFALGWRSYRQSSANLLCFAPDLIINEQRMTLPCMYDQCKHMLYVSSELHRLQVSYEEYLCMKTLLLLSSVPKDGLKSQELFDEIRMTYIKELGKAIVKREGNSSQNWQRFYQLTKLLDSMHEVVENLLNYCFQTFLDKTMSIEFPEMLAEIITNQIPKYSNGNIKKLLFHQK

CN(C)CC[C@H](c1ccc(Cl)cc1)c1ccccn1
Potency [1]: > 46 µM and > 20.6 µM
Potency [2]: inactive

CC(C)[C@H](CO)Nc1nc(Nc2cccc(Cl)c2)c2ncn(C(C)C)c2n1
Potency [1]: > 46 µM
Potency [2]: inactive

c1coc(CNc2ncnc3nc[nH]c23)c1
Potency [1]: > 20.6 µM and > 46 µM
Potency [2]: inactive

COc1ccc([C@@H]2CNC(=O)C2)cc1OC1CCCC1
Potency [1]: > 46 µM and > 20.6 µM
Potency [2]: inactive

CCOC(=O)C1=C(C)NC(=S)NC1c1cccc(O)c1 (centres undefined)
Potency [1]: > 46 µM
Potency [2]: inactive

COc1cc2ncnc(Nc3cccc(Br)c3)c2cc1OC
Potency [1]: > 46 µM

Cc1cc(O)c2c(c1)C(=O)c1cccc(O)c1C2=O
Potency [2]: inactive
outcome [3]: inactive
outcome [4]: inactive
outcome [5]: inactive
outcome [6]: inactive
outcome [7]: inactive
outcome [8]: inactive
outcome [9]: inactive
outcome [10]: inactive
outcome [11]: inactive
outcome [12]: inactive
outcome [13]: inactive
outcome [14]: inactive
outcome [15]: inactive
outcome [16]: inactive
outcome [17]: inactive
outcome [18]: inactive
outcome [19]: inactive
outcome [20]: inactive

CCN1CCN(C(=O)N[C@H](C(=O)N[C@@H]2C(=O)N3C(C(=O)O)=C(CSc4nnnn4C)CS[C@@H]23)c2ccc(O)cc2)C(=O)C1=O
Potency [2]: inactive

CN(N=O)C(=O)N[C@H]1C(O)OC(CO)[C@@H](O)[C@H]1O (some centres undefined)
Potency [1]: > 46 µM
Potency [2]: inactive

O=c1c(O)c(-c2ccc(O)c(O)c2)oc2cc(O)ccc12
Potency [1]: > 46 µM
Potency [2]: 12.6 µM (active)

COc1cc2c(cc1O)CCC1C2CC[C@@]2(C)C1CC[C@@H]2O (some centres undefined)
Potency [1]: > 46 µM

COc1cc2c(cc1OC)[C@@H]1C(=O)c3ccc4c(c3O[C@@H]1CO2)C=CC(C)(C)O4
Potency [1]: > 46 µM

COc1ccc2c(c1OC)C(=O)OC2[C@H]1c2c(cc3c(c2OC)OCO3)CCN1C (some centres undefined)
Potency [1]: > 46 µM and > 20.6 µM
Potency [2]: inactive

CC(Oc1ccc(O)cc1)(P(=O)(O)O)P(=O)(O)O
Potency [1]: > 46 µM

Nc1nc2c(c(=O)[nH]1)N(C=O)[C@H](CNc1ccc(C(=O)N[C@@H](CCC(=O)O)C(=O)O)cc1)CN2
Potency [1]: > 20.6 µM
Potency [2]: inactive

O=C(O)C=Cc1ccc(Cn2ccnc2)cc1
Potency [1]: > 46 µM
Potency [2]: inactive
